{
  "source": "PubChem BioAssay (EPA / NIEHS)",
  "note": "Calls of active or inactive are those of the source. The calls were made as follows: active = hit-call score of the fitted dose curve at least 0.9, where 1 is the maximum; inactive = score below 0.9.",
  "data": [
    {"read-out": "Matrix Metallopeptidase 1 (MMP1), MMP1 (gene 4312)", "assay": "BSK_BE3C_MMP1: BioMAP Diversity Plus: BE3C Assay for Matrix Metallopeptidase 1 (MMP1) Biomarker Activity (AID 2283024)", "conditions": "primary human bronchial epithelial cells; actives raise or lower the signal", "how_it_was_run": "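MMP1 signal, measured by ELISA after a 24 h chemical exposure of human primary bronchial epithelial cells, is analysed with bidirectional fitting using DMSO as negative control.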", "values": [
      {"compound": "CC(C)Nc1nc(Cl)nc(NC(C)C)n1", "outcome": "inactive"},
      {"compound": "OC(c1ccc(Cl)cc1)(c1ccc(Cl)cc1)C(Cl)(Cl)Cl", "AC50": "34.1 µM (active)"},
      {"compound": "CNC(=O)N(C)c1nnc(C(C)(C)C)s1", "outcome": "inactive"},
      {"compound": "Cn1c(-c2ccccc2)cc(-c2ccccc2)[n+]1C", "outcome": "inactive"},
      {"compound": "CC1(C)C(C(=O)OC(C#N)c2cccc(Oc3ccccc3)c2)C1(C)C", "note": "(stereo unspecified)", "outcome": "inactive"},
      {"compound": "CCC(C)n1c(=O)[nH]c(C)c(Br)c1=O", "note": "(stereo unspecified)", "outcome": "inactive"},
      {"compound": "COCC(=O)N(c1c(C)cccc1C)C(C)C(=O)OC", "note": "(stereo unspecified)", "outcome": "inactive"},
      {"compound": "CSC(=O)c1c(C(F)F)nc(C(F)(F)F)c(C(=O)SC)c1CC(C)C", "AC50": "6.22 µM (active)"},
      {"compound": "COP(=S)(OC)SCn1nnc2ccccc2c1=O", "outcome": "inactive"},
      {"compound": "CCOc1nc(F)cc2nc(S(=O)(=O)Nc3c(Cl)cccc3Cl)nn12", "outcome": "inactive"},
      {"compound": "COC(=O)NS(=O)(=O)c1ccc(N)cc1", "outcome": "inactive"},
      {"compound": "Cc1ccc(N=CN(C)C=Nc2ccc(C)cc2C)c(C)c1", "outcome": "inactive"},
      {"compound": "Clc1cccc(C(Cl)(Cl)Cl)n1", "outcome": "inactive"},
      {"compound": "O=C(O)c1c(Cl)ccc2cc(Cl)cnc12", "outcome": "inactive"},
      {"compound": "CC(C)(C)C(=O)C(Oc1ccc(Cl)cc1)n1cncn1", "note": "(stereo unspecified)", "outcome": "inactive"},
      {"compound": "CN=C=S", "outcome": "inactive"},
      {"compound": "CCOP(=S)(OCC)Oc1nc(Cl)n(C(C)C)n1", "outcome": "inactive"},
      {"compound": "Nc1cnn(-c2ccccc2)c(=O)c1Cl", "outcome": "inactive"},
      {"compound": "CC1(C)CON(Cc2ccccc2Cl)C1=O", "outcome": "inactive"},
      {"compound": "CCCC(=NOCC)C1=C(O)CC(CC(C)SCC)CC1=O", "note": "(stereo unspecified)", "outcome": "inactive"},
      {"compound": "CO/N=C(/C1=NOCCO1)c1ccccc1Oc1ncnc(Oc2ccccc2Cl)c1F", "outcome": "inactive"},
      {"compound": "CC1(C)CCC(=Cc2ccc(Cl)cc2)C1(O)Cn1cncn1", "note": "(stereo unspecified)", "outcome": "inactive"},
      {"compound": "Cc1cc(C)nc(Nc2ccccc2)n1", "outcome": "inactive"},
      {"compound": "N#Cc1c[nH]cc1-c1cccc2c1OC(F)(F)O2", "outcome": "inactive"},
      {"compound": "COc1cc(Cl)c(OC)cc1Cl", "outcome": "inactive"},
      {"compound": "CC(C)NC(=O)N1CC(=O)N(c2cc(Cl)cc(Cl)c2)C1=O", "outcome": "inactive"},
      {"compound": "CCCCC(C#N)(Cn1cncn1)c1ccc(Cl)cc1", "note": "(stereo unspecified)", "outcome": "inactive"},
      {"compound": "CC(C)C1(C)N=C(c2ncccc2C(=O)O)NC1=O", "note": "(stereo unspecified)", "outcome": "inactive"},
      {"compound": "CC1(C)C(C=C(Cl)Cl)C1C(=O)OC(C#N)c1cccc(Oc2ccccc2)c1", "note": "(stereo unspecified)", "outcome": "inactive"},
      {"compound": "CCCCC(O)(Cn1cncn1)c1ccc(Cl)cc1Cl", "note": "(stereo unspecified)", "AC50": "12.8 µM (active)"},
      {"compound": "Cc1nc(N(C)C)nc(OC(=O)N(C)C)c1C", "outcome": "inactive"},
      {"compound": "Clc1nc(Cl)nc(Nc2ccccc2Cl)n1", "outcome": "inactive"},
      {"compound": "COC(=O)N(C(=O)N1CO[C@@]2(C(=O)OC)Cc3cc(Cl)ccc3C2=N1)c1ccc(OC(F)(F)F)cc1", "outcome": "inactive"},
      {"compound": "Nc1c(Cl)c(F)nc(OCC(=O)O)c1Cl", "outcome": "inactive"},
      {"compound": "CCOP(=O)(OCC)Oc1nc(Cl)c(Cl)cc1Cl", "outcome": "inactive"},
      {"compound": "COc1ccc(-c2ccccc2)cc1NNC(=O)OC(C)C", "outcome": "inactive"}
    ]}
  ]
}
